Assay results from PubChem BioAssay.
The source made the active and inactive calls. Unless noted, how the calls were made is not given here.

Legend:
[1] = tested on: Wnt5a (protein binding on small-molecule microarray); assay: small molecules binding Wnt5a protein – biophysical, small-molecule microarray, 635/667 nm fluorescence, primary screen (AID 1142); settings: 635 nm fluorescence, higher = more signal;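 further: fluorescence read at 667 nm with signal to noise per printed feature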
[2] = ATP-based viability of Huh7 replicon cells – cell-based, CellTiter-Glo luminescence, basal, 48 h, cytotoxicity control for HCV replication inhibitor project, primary screen (AID 1143); settings: higher = more signal, called active from +8 up or from −8 down;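 further: Huh7 hepatoma cells carrying a hepatitis C replication reporter with no stimulus; test concentration not given here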
[3] = Pseudomonas biofilm growth suppression – PAO1 strain, BacTiter-Glo luminescence, LB-PBS, primary screen (AID 1144); settings: P. aeruginosa PAO1 biofilm, 12 h, higher = more signal
[4] = basal CRE-LacZ reporter activity in PC12 – cell-based, unstimulated, primary screen (AID 1145); settings: no forskolin, luminescence, 4.5 h, higher = more signal, called active from +8 up or from −8 down
[5] = forskolin-driven CRE-LacZ activity in PC12 – cell-based, CRE-LacZ reporter, forskolin-stimulated, primary screen (AID 1146); settings: luminescence, 4.5 h, higher = more signal, called active from +8 up or from −8 down;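 further: PC12 cells with 6xCRE LacZ reporter stimulated by forskolin 10 µM; beta-galactosidase reporter signal reflecting CREB driven transcription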
[6] = molecular target: Streptavidin (Streptomyces avidinii) (UniProt P22629); assay: compounds binding control protein streptavidin – biophysical, small-molecule microarray, 635/667 nm fluorescence, artefact control for SMM compound annotation, primary screen (AID 1147); settings: higher = more signal;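 further: signal reflects streptavidin binding to arrayed compounds as a control protein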
[7] = probe aInhba binding on compound microarray – biochemical, small-molecule microarray, 635/667 nm fluorescence, primary screen (AID 1148); settings: higher = more signal;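 further: score merges 667nm spot fluorescence with signal-to-noise for antibody binding to printed compounds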
Torsin-1A (Homo sapiens) [8] = molecular target: Torsin-1A (Homo sapiens) (UniProt O14656); assay: TOR1A wild-type binding on microarray – cell lysate, small-molecule microarray, lysate, 635/667 nm, primary screen (AID 1149); settings: COS7 hTOR1A-WT lysate, 635 nm fluorescence, higher = more signal
Torsin-1A (Homo sapiens) [9] = molecular target: Torsin-1A (Homo sapiens) (UniProt O14656); assay: torsin A mutant lysate binding on microarrays – cell lysate, small-molecule microarray, COS7 lysate, 635/667 nm fluorescence, primary screen (AID 1150); settings: COS7 hTOR1A mutant lysate, 635 nm fluorescence, higher = more signal;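 further: score pools 667 nm emission and signal to noise measuring lysate protein binding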
[10] = tested on: Sonic hedgehog protein (Shh); assay: Sonic hedgehog microarray binding compounds – biochemical, small-molecule microarray, 635/667 nm fluorescence, primary screen (AID 1151); settings: 635 nm fluorescence, higher = more signal;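 further: Shh protein binding to compounds spotted on small-molecule microarray slides; score combines spot fluorescence intensity with signal-to-noise across triplicate slides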
[11] = optical density shifts of acrAB sulA E. coli – strain DRC41, OD650, 48 h, E. coli filamentation inducer project, primary screen (AID 1152); settings: higher = more signal, called active from +8 up or from −8 down;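 further: E. coli MC1000 strain DRC41 lacking acrAB efflux pump and sulA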
[12] = probe aLefty1 binding on compound microarray – biochemical, small-molecule microarray, 635/667 nm fluorescence, primary screen (AID 1153); settings: higher = more signal;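 further: score merges spot fluorescence with signal-to-noise ratio from the scanned slide images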
[13] = plasmodial surface anion channel blockers, osmotic lysis – cell-based, P. falciparum Indochina, OD700, 1 h, primary screen (AID 1154); settings: P. falciparum Indochina infected RBC osmotic lysis, higher = more signal, called active from +8 up or from −8 down
[14] = plasmodial surface anion channel blockers, osmotic lysis – cell-based, P. falciparum Indochina, OD700, 2 h, primary screen (AID 1155);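 further: lysis reports solute entry through the parasite surface anion channel PSAC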; settings: P. falciparum Indochina infected erythrocytes, higher = more signal, called active from +8 up or from −8 down
[15] = changes in parasitized red cell lysis, either direction – P. falciparum Indochina, OD700, 3 h, PSAC antagonist project, primary screen (AID 1156); settings: P. falciparum-infected erythrocytes, osmotic lysis, higher = more signal, called active from +8 up or from −8 down
[16] = plasmodial surface anion channel blockers, osmotic lysis – cell-based, P. falciparum Indochina, OD700, 18 h, primary screen (AID 1157); settings: P. falciparum Indochina infected erythrocytes, osmotic lysis OD700, 18 h; higher = more signal, called active from +8 up or from −8 down
[17] = S6 kinase pathway phospho-S6 level changes – cell-based, A549, cytoblot, luminescence, serum-stimulated, primary screen (AID 1158); settings: 5 h, higher = more signal;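 further: serum-stimulated A549 lung adenocarcinoma cells; signal is phosphorylated S6 detected by cytoblot immunostaining with HRP secondary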
[18] = molecular target: NADPH oxidase 2 (Homo sapiens) (UniProt P04839); assay: compounds shifting NOX2 Amplex Red fluorescence – cell-based, HEK293-NOX2, PMA-stimulated, NOX inhibitor project, primary screen (AID 1159); settings: 45 min, higher = more signal, called active from +8 up or from −8 down; further: test concentration not given here
[19] = molecular target: NADPH oxidase 4 (Homo sapiens) (UniProt Q9NPH5); assay: compounds shifting NOX4 Amplex Red fluorescence – cell-based, HEK293-NOX4, tetracycline-induced, NOX inhibitor project, primary screen (AID 1160); settings: HEK293-NOX4, Amplex Red H2O2 fluorescence, 45 min; higher = more signal, called active from +8 up or from −8 down
[20] = molecular target: NADPH oxidase 5 (Homo sapiens) (UniProt Q96PH1); assay: compounds shifting NOX5 Amplex Red fluorescence – cell-based, HEK293-NOX5, NOX inhibitor project, primary screen (AID 1161); settings: HEK293-NOX5, ionomycin, 45 min, higher = more signal
Chain of NADPH oxidase 5 (Homo sapiens) (Q96PH1 whole entry, looked up): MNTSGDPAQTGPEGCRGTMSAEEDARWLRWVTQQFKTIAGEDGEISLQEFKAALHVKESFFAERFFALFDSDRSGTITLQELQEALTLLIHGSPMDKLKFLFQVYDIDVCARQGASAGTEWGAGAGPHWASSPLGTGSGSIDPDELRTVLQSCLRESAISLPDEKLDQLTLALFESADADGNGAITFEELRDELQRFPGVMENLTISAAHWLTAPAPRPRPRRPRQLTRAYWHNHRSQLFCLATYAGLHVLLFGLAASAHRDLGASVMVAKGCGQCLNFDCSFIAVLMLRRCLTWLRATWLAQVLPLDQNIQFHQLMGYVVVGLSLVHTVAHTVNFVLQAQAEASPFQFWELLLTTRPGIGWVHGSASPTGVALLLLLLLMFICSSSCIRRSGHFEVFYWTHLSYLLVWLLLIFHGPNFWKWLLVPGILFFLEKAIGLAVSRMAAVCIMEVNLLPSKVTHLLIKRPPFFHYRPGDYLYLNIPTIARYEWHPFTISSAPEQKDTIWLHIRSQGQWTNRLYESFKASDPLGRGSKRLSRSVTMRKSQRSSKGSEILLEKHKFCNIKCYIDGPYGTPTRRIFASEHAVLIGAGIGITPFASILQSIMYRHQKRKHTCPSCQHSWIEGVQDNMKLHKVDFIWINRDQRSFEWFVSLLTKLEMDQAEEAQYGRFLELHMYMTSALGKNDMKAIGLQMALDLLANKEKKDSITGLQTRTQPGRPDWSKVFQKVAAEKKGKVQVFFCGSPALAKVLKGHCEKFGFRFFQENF

Chain of Streptavidin (Streptomyces avidinii) (P22629 whole entry, looked up): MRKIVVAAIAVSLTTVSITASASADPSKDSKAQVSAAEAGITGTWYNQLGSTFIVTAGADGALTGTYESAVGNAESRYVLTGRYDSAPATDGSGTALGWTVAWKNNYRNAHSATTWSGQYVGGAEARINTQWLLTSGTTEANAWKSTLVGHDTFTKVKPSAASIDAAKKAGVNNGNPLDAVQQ
Chain of NADPH oxidase 4 (Homo sapiens) (Q9NPH5 whole entry, looked up): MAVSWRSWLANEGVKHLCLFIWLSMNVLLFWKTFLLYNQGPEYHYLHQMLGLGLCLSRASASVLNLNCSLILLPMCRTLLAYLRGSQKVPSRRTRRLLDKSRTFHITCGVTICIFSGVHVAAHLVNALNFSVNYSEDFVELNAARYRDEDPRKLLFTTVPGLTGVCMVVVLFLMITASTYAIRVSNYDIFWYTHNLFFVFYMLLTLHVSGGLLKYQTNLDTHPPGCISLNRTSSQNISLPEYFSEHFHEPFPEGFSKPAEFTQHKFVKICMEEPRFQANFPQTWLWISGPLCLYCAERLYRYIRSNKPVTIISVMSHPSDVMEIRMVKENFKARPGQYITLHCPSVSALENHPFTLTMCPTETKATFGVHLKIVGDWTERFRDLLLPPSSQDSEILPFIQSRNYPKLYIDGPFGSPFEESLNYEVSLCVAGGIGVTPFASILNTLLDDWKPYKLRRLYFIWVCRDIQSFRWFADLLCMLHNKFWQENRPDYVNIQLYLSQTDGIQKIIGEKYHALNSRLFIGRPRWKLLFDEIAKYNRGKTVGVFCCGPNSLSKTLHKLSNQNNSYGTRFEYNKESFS
Chain of Torsin-1A (Homo sapiens) (O14656 whole entry, looked up): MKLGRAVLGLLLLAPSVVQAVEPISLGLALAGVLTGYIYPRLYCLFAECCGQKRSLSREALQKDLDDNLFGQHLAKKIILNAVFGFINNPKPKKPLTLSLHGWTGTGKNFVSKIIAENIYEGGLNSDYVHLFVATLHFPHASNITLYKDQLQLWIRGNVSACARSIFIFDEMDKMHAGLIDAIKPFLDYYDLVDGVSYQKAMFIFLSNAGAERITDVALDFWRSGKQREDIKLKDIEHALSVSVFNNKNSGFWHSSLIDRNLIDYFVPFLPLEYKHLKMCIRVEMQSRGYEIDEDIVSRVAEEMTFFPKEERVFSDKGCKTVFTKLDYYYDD
Chain of NADPH oxidase 2 (Homo sapiens) (P04839 whole entry, looked up): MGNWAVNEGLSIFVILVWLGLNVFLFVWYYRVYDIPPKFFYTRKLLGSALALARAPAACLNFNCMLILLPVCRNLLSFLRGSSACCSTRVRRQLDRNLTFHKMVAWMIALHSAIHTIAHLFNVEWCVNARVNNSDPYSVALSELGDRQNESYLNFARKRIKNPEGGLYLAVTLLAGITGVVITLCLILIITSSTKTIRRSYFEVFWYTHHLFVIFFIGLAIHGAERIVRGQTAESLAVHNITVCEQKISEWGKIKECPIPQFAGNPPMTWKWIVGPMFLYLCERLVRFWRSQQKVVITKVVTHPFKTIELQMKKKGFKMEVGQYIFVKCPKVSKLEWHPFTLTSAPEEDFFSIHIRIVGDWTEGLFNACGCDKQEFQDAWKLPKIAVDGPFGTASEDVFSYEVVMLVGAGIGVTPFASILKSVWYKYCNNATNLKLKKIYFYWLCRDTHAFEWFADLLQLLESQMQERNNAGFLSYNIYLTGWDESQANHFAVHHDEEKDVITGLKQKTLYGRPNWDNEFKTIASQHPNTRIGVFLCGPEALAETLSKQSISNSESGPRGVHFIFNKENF

Compound	composite z-score [1]	z-score [2]	z-score [3]	z-score [4]	z-score [5]	composite z-score [6]	composite z-score [7]	composite z-score (Torsin-1A (Homo sapiens) [8])	composite z-score (Torsin-1A (Homo sapiens) [9])	composite z-score [10]	z-score [11]	composite z-score [12]	z-score [13]	z-score [14]	z-score [15]	z-score [16]	z-score [17]	z-score [18]	z-score [19]	z-score [20]
CCCC[C@H]1OB(O)C[C@H]2C1=C(COC)C[C@H]1C(=O)C=CC(=O)[C@H]12	0.269	-1.06 (inactive)	-0.229 (inactive)	10.7 (active)	6.12 (inactive)	-0.045	-0.0552	0.283	-0.0615	1.63	0.685 (inactive)	-0.188	1.09 (inactive)	0.272 (inactive)	0.224 (inactive)	0.231 (inactive)	0.0946	-0.235 (inactive)	-0.663 (inactive)	-0.477
COC(=O)C1(CC(C)C)C=C2C(=C(C(C)C)C(=O)C2C)CN1 (stereo not given)	-0.187	0.254 (inactive)	0.825 (inactive)	1.34 (inactive)	-0.872 (inactive)	-0.469	-0.0791	-0.742	-0.15	-0.702	-1.85 (inactive)	0.302	1.06 (inactive)	-0.385 (inactive)	1.07 (inactive)	0.274 (inactive)	-0.38	0.377 (inactive)	-1.05 (inactive)	-2.44
C=C(CCCC)C(=O)CC[C@H](OC(C)=O)c1ccccc1OCCO	0.241	-4.57 (inactive)	1.09 (inactive)	8.25 (active)	-0.195 (inactive)	-0.478	0.0902	-1.49	-0.447	1.42	0.0371 (inactive)	0.149	5.66 (inactive)	-0.686 (inactive)	2.15 (inactive)	-1.83 (inactive)	1.68	-1.56 (inactive)	-0.397 (inactive)	-2.19
COCCOC(=O)N1C(=O)[C@@]2(c3cc(C#CCC(C(=O)OC)C(=O)OC)ccc31)[C@H](C(=O)N1CCCCCCC1)[C@H]1C(=O)O[C@H](c3ccccc3)[C@H](c3ccccc3)N1[C@@H]2c1ccccc1OCCO	1.21	-5.66 (inactive)	-0.728 (inactive)	-0.475 (inactive)	-0.981 (inactive)	2.68	1.91	1.27	1.23	2.06	0.822 (inactive)	2.72	2.04 (inactive)	-0.228 (inactive)	0.489 (inactive)	-1.21 (inactive)	2.14	-0.817 (inactive)	-0.194 (inactive)	-1.87
C[N+](C)(C)CCCC[C@@H]1NC(=O)[C@H]2C[C@@H](C(=O)NCCCCCNC(=O)CS)[C@@H](c3ccc(O)cc3)N2C1=O	0.084	-0.523 (inactive)	-1.39 (inactive)	0.0084 (inactive)	-0.165 (inactive)	0.354	-0.045	0.327	0.891	0.748	1.65 (inactive)	-0.0162	0.105 (inactive)	-0.38 (inactive)	-0.364 (inactive)	-2.52 (inactive)	1.46	0.236 (inactive)	0.335 (inactive)	1.52
CN(C)CCCC[C@@H]1NC(=O)[C@H]2C[C@@H](C(=O)O)[C@@H](c3cccc(OCCO)c3)N2C1=O	0.205	-0.0686 (inactive)	-0.43 (inactive)	0.0124 (inactive)	0.0684 (inactive)	-0.414	0.216	0.717	1.1	1.84	0.0804 (inactive)	0.393	7.58 (inactive)	0.945 (inactive)	-5.21 (inactive)	0.424 (inactive)	0.479	-2.73 (inactive)	-3.04 (inactive)	-1.4
COCCOC(=O)N1C(=O)[C@@]2(c3cc(C#CCCO)ccc31)[C@H](C(=O)N1CCc3cc(OC)c(OC)cc3C1)[C@H]1C(=O)O[C@H](c3ccccc3)[C@H](c3ccccc3)N1[C@@H]2c1ccccc1OCCO	0.75	-1.84 (inactive)	-0.652 (inactive)	-0.89 (inactive)	-0.251 (inactive)	0.587	0.425	0.258	0.904	1.69	0.718 (inactive)	1.33	3.62 (inactive)	0.928 (inactive)	1.6 (inactive)	1.05 (inactive)	0.0854	1.72 (inactive)	1.7 (inactive)	-0.204
C[C@@H](OCc1ccccc1)C1NC(=O)[C@@]23C(=O)N[C@@H](Cc4ccccc4)C2[C@H](C)[C@@]2(C)O[C@H]2C3/C=C/C/C=C\CNC(=O)[C@H](Cc2ccccc2)NC1=O (stereo not given in full)	-0.0187	-3.97 (inactive)	0.541 (inactive)	5.48 (inactive)	-0.164 (inactive)	-0.85	0.0131	-0.258	0.293	1.07	0.725 (inactive)	-0.0544	1.18 (inactive)	0.012 (inactive)	0.526 (inactive)	0.156 (inactive)	0.858	0.487 (inactive)	0.924 (inactive)	0.349
